# Rows were chosen to be rich in hits. Some 0.39% of all compounds tested hit in one or more screens of this group.
# CBFb-RUNX1 inh = qHTS Assay for Compounds Blocking the Interaction Between CBF-beta and RUNX1 for the Treatment of Acute Myeloid Leukemia. 230,000 tested, under 10 active. Potency, µM (highest dose often 59.8 µM), inactives show top-dose activity, negative = inhibition, hits mostly inhibitors. Runt-related transcription factor 1 (Homo sapiens) + Core-binding factor subunit beta …. AID 1477, 2009. AlphaScreen CBFb-His/RUNX1-biotin binding, biochemical; also: % of control where 0% means no effect
#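 CBF-beta (His) and RUNX1 (biotin), 30 nM each; 20 min preassociation; + compound, 15 min; + beads 50 ng each (Ni, streptavidin), 90 min; RT; AlphaScreen read.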
# TRPV1 PAM = HTS Assay for Compounds that Act as Potentiators of the Vanilloid Receptor 1; TRPV1-expressing cells, Fluo-8 calcium influx, capsaicin EC20 potentiation; hit rate 0.02% among 320,000; AID 540277, 2011; Transient receptor potential cation channel subfamily V member 1 (Homo sapiens), Q8NER1; potentiation, % at 8.33 µM; in the data active = potentiation above about 80%; inconclusive = between about 30% and that limit; also: 0% is about no effect
#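 TRPV1-expressing cells were cultured overnight at 35.5C and loaded with Fluo-8 calcium dye for 40 to 90 min at room temperature. After a 10 s baseline, compound was added and calcium influx was read kinetically for 3 min (ex 480/em 520 nm).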
# Apoferritin bind = qHTS Assay for Identification of Novel General Anesthetics. Potency, µM (series often up to 77.5 µM), without a hit: top-dose activity change, negative = displacement, actives largely listed as inhibitors. AID 485281, 2010. apoferritin/1-aminoanthracene competitive binding, fluorescence. Ferritin light chain (Equus caballus), P02791. hit rate 0.074% among 350,000; also: potency is read from the fitted curve at half-maximal effect; % is scaled to controls: 0 for no effect and ±100 for the full control effect; nearly all actives have a fitted effect of over 20% in size
# Target sequence (P02791 2-175 limits assumed): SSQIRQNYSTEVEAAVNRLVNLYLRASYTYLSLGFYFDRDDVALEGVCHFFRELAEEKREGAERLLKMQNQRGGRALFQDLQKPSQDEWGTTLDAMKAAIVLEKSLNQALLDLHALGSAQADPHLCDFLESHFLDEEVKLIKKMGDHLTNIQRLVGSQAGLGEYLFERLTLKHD
#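 Concentration-response curves derived by four-parameter Hill fitting of normalized fluorescence, where compounds displaced 1-AMA from 10 uM horse apoferritin following a brief 10 min room-temperature incubation; propofol titration acted as positive control.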
# AT treatment = qHTS Assay for Identifying a Potential Treatment of Ataxia-Telangiectasia | F2112 A-T fibroblasts, KAP-1 phosphorylation AlphaLISA; neocarzinostatin DNA damage 30 min before lysis | hit rate 0.19% among 320,000 | AID 485349, 2010 | Potency, µM (doses to about 57.5 µM), inactives show at the highest dose activation, usual class: activators; also: potency is read from the fitted curve at half-maximal effect; % of control where 0% means no effect; nearly all actives have a fitted effect of over 45% in size
#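 ATM-like activity read as KAP-1 phosphorylation via AlphaLISA donor/acceptor antibody pairs after lysis and 6 hr at 25C. Cells were ATM-null patient fibroblasts (F2112, hTERT), dosed 60 min, then exposed to the DSB inducer NCS for 30 min.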
# TRPV1 agonist = HTS Assay for Compounds that Act as Agonists of the Vanilloid Receptor 1 | TRPV1-expressing cells, Fluo-8 calcium influx, agonist mode | activation, % at 8.33 µM | hit rate 0.19% among 320,000 | AID 540275, 2011; in the data active = activation above about 80%; inconclusive = between about 30% and that limit; also: 0% is about no effect
#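 Fluo-8 calcium influx in TRPV1-expressing cells, kinetic read (ex 480/em 520 nm). Compound added and read 3 min for agonist activity, followed by capsaicin at EC20 final and 2 min further read for enhancement.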
# An asterisk follows results filed as active; i = inactive; ? = inconclusive; / = not tested or not shown; [ ] = dose if it differs, or a comment. Unless noted, calls follow the shape of the dose curve; as a rule, active = well fitted curve in the direction sought with a large enough effect; inconclusive = small, poorly fitted or top-dose-only effect, or another doubt; inactive = no such curve, though single readings can be large; an effect the other way counts as inactive or inconclusive.
SMILES,CBFb-RUNX1 inh,TRPV1 PAM,Apoferritin bind,AT treatment,TRPV1 agonist
CC(=O)NNC(=O)CN1C(=O)/C(=C/c2ccccc2)SC1=S,5.6%,-9.1,-10.1%,3.16µM*,9.7
CCS(=O)(=O)N1CCC(C(=O)NC2CCCCCCC2)CC1,16.6%,-1.9,-2.8%,0.9%,0.4
COc1ccccc1/C=C1\SC(N2CCC(C)CC2)=NC1=O,/,-17.5,-6.6%,4.5%,?
COc1ccc2nc(-c3ccc(N(C)C)cc3)sc2c1,/,/,38.2%,/,/
Cc1nn(Cc2ccccc2)c(C)c1/C=N/NC(=O)c1ccccc1O,0.5%,-5.6,-3.8%,31.6µM*,4.9
O=C(O)c1ccc2cc(-c3ccc(O)c(C45CC6CC(CC(C6)C4)C5)c3)ccc2c1,-6.0%,/,?,/,/
O=C(c1cccs1)n1nc(-c2ccco2)nc1SCc1ccccc1,-1.6%,0.2,28.2µM*,-4.6%,-0.3
Fc1ccc(CNC(=S)Nc2ccc(Cl)cc2Cl)cc1,4.6%,-19.1,5.7%,8.4%,87.6*
Nc1nc(-c2cccc(Br)c2)cs1,-2.4%,13.1,31.6µM*,-1.2%,0.8
O=C1C(NS(=O)(=O)c2cccs2)=C(N2CCOCC2)C(=O)c2ccccc21,-17.2%,4.4,-1.6%,7.08µM*,-3.9
COc1cccc(NS(=O)(=O)c2ccc(Br)s2)c1,-0.2%,3.4,?,11.0%,89.2*
O=P1(O)Oc2c(c(-c3ccccc3)cc3ccc4ccccc4c23)-c2c(-c3ccccc3)cc3ccc4ccccc4c3c2O1,-20.5%,/,/,/,/
COc1ccc(NC(=O)c2ccc3nc(C)sc3c2)cc1,/,-9.4,-2.0%,1.6%,8.1
Cc1c(O)ccc2cc(S(=O)(=O)c3ccccc3)c(=O)oc12,/,0.2,i,12.6µM*,14.8
O=C(Nc1cccc([N+](=O)[O-])c1)N1CCN(c2ccccc2)CC1,-0.5%,-16.9,-7.2%,0.7%,100.4*
CCCC(=O)Nc1nn(CCC)c2nc3ccccc3cc12,-2.5%,/,35.6%,28.2µM*,/
CCCn1nc(NC(=O)c2ccncc2)c2cc3ccccc3nc21,0.9%,-15.1,-4.1%,12.5%,?
O=C(O)c1ccc(N2N=C(c3ccccc3)CC2c2ccccc2)cc1 (stereo not drawn),/,29.0,i,30.3%,2.3
CCCCCCCCCCS(=O)(=O)N/N=C/c1ccc(O)cc1,1.5%,-3.0,15.8µM*,0.3%,?
NS(=O)(=O)c1ccc(CNC(=O)CCCSc2ccccc2)cc1,/,-34.8,-1.1%,13.9%,84.1*
CCN(CC)c1ccc2ccc(=O)oc2c1,23.2%,10.0,356.1%,-3.4%,2.8
CC(=O)N(/N=C/c1ccc([N+](=O)[O-])o1)c1nc2ccccc2c(=O)n1-c1ccccc1,12.7%,-1.2,2.2%,12.6µM*,-2.0
Cc1nn(-c2ccc(Cl)cc2Cl)c(=O)c2ccccc12,5.9%,13.7,-1.7%,-3.1%,-4.8
Cc1cc2nn(-c3ccc(Cl)cc3)nc2cc1N,/,-8.3,62.6%,22.4µM*,2.0
O=C(Nc1ccc(Br)cc1)c1ccc2ncsc2c1,/,-0.5,-13.1%,0.0%,?
SMILES,CBFb-RUNX1 inh,TRPV1 PAM,Apoferritin bind,AT treatment,TRPV1 agonist
Oc1ccc(C2=NN(c3ccccc3)C(c3ccc(F)cc3)C2)cc1 (stereo not drawn),/,28.2,78.8%,23.6%,5.9
COc1ccc(C(=O)Nc2ccc3ncccc3c2)cc1,/,-17.6,0.0%,-3.6%,90.7*
CCCCc1nc2c(c3c1C[C@H](C)OC3)CN(S(=O)(=O)c1ccccc1C(=O)OC)CC2,11.5%[13.1 µM],/,/,/,/
CC(C)(C)CC(C)(C)c1ccc(OCC(=O)N/N=C/c2ccc(S(=O)(=O)O)o2)cc1,-2.2%,19.4,?,0.0%,-6.0
O=C(NCCc1c[nH]c2ccccc12)c1ccccc1,/,-3.9,-9.1%,-1.5%,18.0
CC(C)CC(=O)OC1C(N2CCOCC2)c2c(ccc(/C=C/C(=O)N3CCOCC3)c2O)OC1(C)C (stereo not drawn),7.7%,-1.8,-8.4%,1.0%,81.0*
Cc1cccn2c(=O)c3cc(C(=O)NCC4CCCO4)c(=N)n(CC4CCCO4)c3nc12 (stereo not drawn),/,-6.0,210.9%,-0.3%,8.9
NC(N)=NCCC[C@H](NC(=O)[C@H](Cc1ccccc1)NC(=O)[C@@H]1CCCN1C(=O)[C@H](CO)NC(=O)[C@H](Cc1ccccc1)NC(=O)CNC(=O)[C@@H]1CCCN1C(=O)[C@@H]1CCCN1C(=O)[C@@H](N)CCCN=C(N)N)C(=O)O,10.7%,/,-5.5%,/,/
CC(C)(C)c1csc(NC(=O)c2ccccc2O)n1,/,-17.0,0.3%,-6.6%,24.3
Cc1cc(Cl)ccc1NC(=S)NCc1ccccc1,7.1%,-28.6,-0.5%,4.2%,?
FC(F)(F)c1cc(CCN2C(=S)NC[C@@H]2c2ccccc2)cc(C(F)(F)F)c1,17.9%,-18.9,-13.3%,35.5µM*,2.6
CC(C)OC(=O)c1cn(Cc2c(F)cccc2F)c2sc(-c3ccc(NC(=O)C(C)C)cc3)c(CN(C)Cc3ccccc3)c2c1=O,2.3%,/,-12.4%,/,/
COc1cc2[nH]c(C(=O)Nc3ccc(F)cc3)cc2c(OC)c1OC,/,-5.6,1.2%,-0.8%,86.1*
CC#CCN1c2ccccc2[C@]23C[C@@H](C(=O)OC)N(S(=O)(=O)c4ccc(Br)cc4)C2=NC(C(=O)OC)=C(C(=O)OC)[C@H]13,-9.4%[13.1 µM],/,/,/,/
CCOc1ccc(NC(=S)NC(=O)Cc2ccccc2)cc1,/,10.6,-8.1%,6.6%,86.9*
CCOc1ccc(NC(=O)c2ccc(S(=O)(=O)N(C)C)cc2)cc1,8.9%,-3.8,0.9%,7.9%,?
CCc1nnc(NC(=O)C(CC)CC)s1,-1.7%,-4.4,-8.6%,39.8µM*,1.6
